Screening data deposited in PubChem BioAssay by National Center for Advancing Translational Sciences (NCATS).
aSyn yeast inh: inhibitors of alpha-synuclein toxicity in yeast. Yeast expressing alpha-synuclein, growth rescue, BacTiter-Glo, 24 h. Potency, µM (highest dose often 46.1 µM), hits mostly activators. hit rate 0.14% among 370,000. AID 652106; note: nearly all actives have a fitted effect of over 65% in size
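Readout is rescue of growth in alpha-synuclein-expressing yeast, so inhibitors of toxicity appear as activators. Growth after 24 hr at 30 deg C in galactose medium is quantified by luminescence.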
Abeta rescue: A-beta toxicity reversal in yeast; Potency, µM (titrated, usually from 46.1 µM), hits mostly activators; yeast expressing A-beta42, growth rescue, OD600, 48 h; response scale: 0% DMSO, 100% iron-clioquinol control; AID 1347071; hit rate 0.063% among 410,000; note: nearly all actives have a fitted effect of over 55% in size
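Yeast growth medium received pinned compounds, then yeast cells expressing toxic A-beta were added; plates incubated at 30 C for 48 hr. Growth read as absorbance at 600 nm, normalized to DMSO and equimolar FeCl3 plus clioquinol controls.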
FUS yeast rescue: rescues growth of FUS-expressing yeast; S. cerevisiae FUS-expressing, growth rescue, OD600, 24 h; Potency, µM (highest dose often 76.6 µM), actives largely listed as activators; hit rate 0.24% among 390,000; AID 1347120; note: nearly all actives have a fitted effect of over 55% in size
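Absorbance at 600 nm, taken 24hr after compound addition, measured rescue of FUS-yeast growth at 30C. Induction used 2% galactose with seeding at OD 0.005. Controls: CP55940 from 92uM final, DMSO only.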
TDP43 rescue: TDP-43 toxicity inhibition in yeast; hit rate 1.8% among 410,000; AID 652104; Potency, µM (titrated, usually from 46.1 µM), hits mostly activators; TDP-43 expressing yeast growth rescue, BacTiter-Glo, 24 h; note: nearly all actives have a fitted effect of over 50% in size
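Cell-based yeast growth screen: TDP-43 expression induced in galactose, inoculum OD600=0.02 after raffinose pregrowth to mid-log. Read-out BacTiter-Glo luminescence at 24 hr, 30 deg C; inhibition of toxicity seen as signal increase.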
Numbers stand for hits; - = inactive; ? = inconclusive; . = no result shown; ! = a repeat was not active. Hits are enriched below; roughly 2.1% of the tested compounds scored in any of these assays. Calls come from the whole dose curve; as a rule, active = well fitted curve in the direction sought with a large enough effect; inconclusive = small, poorly fitted or top-dose-only effect, or another doubt; inactive = no such curve, though single readings can be large; an effect the other way counts as inactive or inconclusive.

SMILES | aSyn yeast inh | Abeta rescue | FUS yeast rescue | TDP43 rescue
CN(C1=C(N2CCOCC2)C(=O)c2ccccc2C1=O)c1ccccc1 | - | - | . | 11.2µM
COc1cccc(CNC(=O)C(C)n2c(=O)cc(-c3ccccc3)c3c(C)nn(C)c32)c1 (configuration not stated) | . | - | - | 22µM
CC1(C)CCC(=NNC(N)=S)CC1 | - | - | . | -
CC1(c2nnnn2-c2ccc3ccccc3c2)CSCC(=O)N1C1CC1 (configuration not stated) | . | . | - | .
C=C(C)C(=O)N1CC2(CC(c3cccc(NC(=O)CC(c4ccccc4)c4ccccc4)c3)=NO2)C[C@H]1C(N)=O (some centres not stated) | - | - | 32µM | -
COc1cccc(CNC(=O)COC(=O)c2cc([N+](=O)[O-])ccc2N2CCCC2)c1 | - | - | . | 35µM
CCCCn1nnnc1C(c1ccccc1)N1CCN(c2ccc(C)cc2)CC1 (configuration not stated) | - | - | - | 35µM
CCOC(=O)C1=CN(Cc2cccc(F)c2)S(=O)(=O)NC1c1ccc(Br)cc1F (configuration not stated) | - | - | - | 16µM
CC(C)(C)OC(=O)NCc1ccc(NC(=O)c2nc[nH]c2C(=O)NCCN(CCNC(=O)c2[nH]cnc2C(=O)Nc2ccc(CNC(=O)OC(C)(C)C)cc2)CCNC(=O)c2[nH]cnc2C(=O)Nc2ccc(CNC(=O)OC(C)(C)C)cc2)cc1 | - | - | 8.9µM | -
O=c1c2c(C(F)(F)F)cc(C(F)(F)F)nc2[nH]n1-c1ccccc1 | - | - | - | -
O=C(Nc1ccccc1)c1cccc2c(-c3cccnc3)coc12 | - | - | - | 14µM
Cc1cccc(-c2nc3c4ccccc4nc(N4CCN(c5cccc(Cl)c5)CC4)n3n2)c1 | . | - | - | ?
O=C(Nc1sc2c(c1-c1nc3ccccc3s1)CCNC2)C(F)(F)F | . | . | - | .
O=C(O)c1ccc(-n2nc(C(F)(F)F)c3c2CCCC3)cc1 | - | - | - | 16µM
CN(C(=O)c1ccccc1OCc1ccc(Cl)cc1)c1ccccc1 | - | - | - | -
CCCCCCSc1ccc(-c2nc3cnccn3c2NC2CCCCC2)cc1 | - | - | - | -
Cc1nc2ccc(NS(=O)(=O)c3ccc(C)c(C)c3)cc2s1 | - | - | - | -
Cc1ccccc1-c1nc2scc(CCNC(=O)c3ccco3)n2n1 | . | - | - | 18µM
Cc1ccc2nc(N3CCN(C(=O)CCC(=O)O)CC3)nc(-c3ccccc3)c2c1 | - | - | - | -
COC(=O)[C@H]1C[C@@]2(N3CCCC3)c3ccccc3N[C@H]2N1S(C)(=O)=O | . | . | - | .
Cc1ccc(C(=O)OCc2cc(=O)n3ccsc3n2)s1 | - | - | - | -
Cc1ccc(CNC(=O)C(C)n2c(=O)cc(-c3ccccc3)c3c(C)nn(C)c32)cc1 (configuration not stated) | . | - | - | 22µM
Cc1noc(C)c1C(=O)N1CCC(n2nnc3ncccc32)CC1 | . | . | - | .
O=C(NC1CCCCN(Cc2cccc(C(F)(F)F)c2)C1=O)c1ccc(-c2ccccc2)cc1 (configuration not stated) | . | . | - | .
Cc1ccccc1-n1c(-c2csc3ccccc23)n[nH]c1=S | - | - | - | 20µM
SMILES | aSyn yeast inh | Abeta rescue | FUS yeast rescue | TDP43 rescue
S=C(Nc1ccc(Cl)cc1)OC1CCC12CCC(c1ccccc1)CC2 (configuration not stated) | . | . | - | .
O=C(Nc1ccc2c(c1)OCO2)O[C@@H]1CC[C@@]23CCCN2C(=O)CCC[C@H]3C1 | . | . | - | .
Oc1ccccc1C1N=C(c2ccccc2)NC(c2ccccc2)=N1 | - | - | - | -
O=C(/C=C/c1ccc(O)c(O)c1)OCCc1ccccc1 | 5.2µM | - | - | 16µM
CCOC(=O)Cn1cc(CN2C(C(=O)OC)CN(CCO)CCS2(=O)=O)nn1 (configuration not stated) | . | . | - | .
Cc1ccc2ccc3cc(C(=O)Nc4ccc(C)c(F)c4)nc3c2[nH]1 | - | - | - | 3.98µM
Cc1ccc(NC(=O)Cn2ncn3c(cc4ccccc43)c2=O)c(C)c1 | - | - | 31.6µM! | -
C=CCn1c(SCC(=O)C(C)(C)C)nnc1-c1ccc(Cl)cc1 | . | . | - | .
Cc1[nH]c2ccccc2c1C(c1c[nH]c2ccccc12)c1c(C)[nH]c2ccccc12 | - | . | . | .
Cc1nc(-c2ccc(F)cc2)sc1CCNC(=O)c1ccc(C(C)(C)C)cc1 | . | - | - | -
Cc1ccc2oc(-c3cccc(N)c3)nc2c1 | - | - | - | 13µM
CC1CCN(S(=O)(=O)c2ccc(C(=O)Nc3nnc(C4CC4)o3)cc2)CC1 | 18µM | 13µM | ? | ?
Cc1ccc(N2CCN(C(=O)c3c(C)oc4nc(C)nc(N5CCCC5)c34)CC2)c(C)c1 | . | - | - | 25µM
CCOc1ccccc1C(=O)Nc1cc(Cl)ccc1O | - | - | - | 2.8µM
O=C(NC1CCSc2ccccc21)c1cccc([N+](=O)[O-])c1 (configuration not stated) | - | - | - | 13µM
O=C(NCC1(c2ccccc2)CCCC1)C(=O)NCC1(c2ccccc2)CCCC1 | - | - | . | -
Cc1ccnc(NS(=O)(=O)c2ccc(NC(=O)Cc3cccs3)cc2)n1 | - | - | ? | -
Cc1ccc(-c2c(NC(=O)c3cccc(C)c3)nc3ncccn23)cc1 | . | . | - | .
O=C(c1ccc2nc(N3CCOCC3)sc2c1)N1CCC(Cc2ccccc2)CC1 | - | - | ? | 25µM
